Laboratory results reported in paper PMC7862700, “An all-to-all approach to the identification of sequence-specific readers for epigenetic DNA modifications on cytosine”.

Tests used:
Experiment in all cases: DAPPL (digital affinity profiling via proximity ligation, sequencing); 10 mM Tris-HCl pH 7.5, 50 mM NaCl, 1 mM DTT, 4% glycerol, room temperature, 30 min; GST-TFs on glutathione beads, 16-mer random dsDNA library, 0.1% formaldehyde crosslink after washing; high values mean tight binding
HSF1 = HSF1 (Homo sapiens, UniProt Q00613 1-529); details: protein: recombinant; tags: N-terminal GST; chain copies: 3; dsDNA, one strand shown
In short: (§1)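 Sequencing on an Illumina NextSeq500 followed washing, crosslinking with 0.1% formaldehyde, proximity ligation (BsaI/T4 ligase, 1 h, 37 °C) and PCR amplification of pools that had been incubated for 30 min at room temperature with 200 nmole of a random double-stranded 16-mer DNA library in Tris/NaCl/DTT/glycerol buffer. Each pool held DNA-barcoded human transcription factors, expressed in yeast as GST fusions and captured on glutathione beads, plus a tag-only sample. Binding signal is a hexamer's read frequency for a factor divided by its frequency in the tag-only sample.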

SPIC = target: T1, SPIC (Homo sapiens, UniProt Q8N5J4 1-248); details: protein: recombinant; tags: N-terminal GST; dsDNA, one strand shown
T1 sequence: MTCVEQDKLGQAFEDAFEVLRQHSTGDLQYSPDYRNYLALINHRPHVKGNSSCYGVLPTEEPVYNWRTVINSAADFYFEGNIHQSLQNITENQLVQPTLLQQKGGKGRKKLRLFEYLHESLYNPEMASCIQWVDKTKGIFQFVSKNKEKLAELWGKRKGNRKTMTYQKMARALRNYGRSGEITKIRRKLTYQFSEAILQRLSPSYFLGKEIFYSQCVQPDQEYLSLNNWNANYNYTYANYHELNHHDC
In short: as §1

CRX = CRX (Homo sapiens, UniProt O43186 1-299); details: protein: recombinant; tags: N-terminal GST; dsDNA, one strand shown
In short: as §1

SPIB = SPIB (Homo sapiens, UniProt Q01892 1-262); details: protein: recombinant; tags: N-terminal GST; dsDNA, one strand shown
In short: as §1

ELF4 = ELF4 (Homo sapiens, UniProt Q99607 1-663); details: protein: recombinant; tags: N-terminal GST; dsDNA, one strand shown
In short: as §1

ELK4 = target: T2, ELK4 (Homo sapiens, UniProt P28324-2 1-405); details: protein: recombinant; tags: N-terminal GST; dsDNA, one strand shown
T2 sequence: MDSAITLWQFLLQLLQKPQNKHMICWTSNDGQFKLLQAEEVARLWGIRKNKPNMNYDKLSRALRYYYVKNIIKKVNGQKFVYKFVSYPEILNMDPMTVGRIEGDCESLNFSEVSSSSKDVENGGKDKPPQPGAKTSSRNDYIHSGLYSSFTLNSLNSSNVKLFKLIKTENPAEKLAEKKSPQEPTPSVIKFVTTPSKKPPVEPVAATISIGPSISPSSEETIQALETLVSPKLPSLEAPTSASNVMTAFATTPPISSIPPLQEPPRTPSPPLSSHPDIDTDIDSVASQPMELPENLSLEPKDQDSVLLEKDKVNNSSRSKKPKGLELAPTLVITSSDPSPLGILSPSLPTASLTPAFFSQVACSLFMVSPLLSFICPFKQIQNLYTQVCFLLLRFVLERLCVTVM
In short: as §1

ETV2 = target: T3, ETV2 (Homo sapiens, UniProt O00321 1-342); details: protein: recombinant; tags: N-terminal GST; dsDNA, one strand shown
T3 sequence: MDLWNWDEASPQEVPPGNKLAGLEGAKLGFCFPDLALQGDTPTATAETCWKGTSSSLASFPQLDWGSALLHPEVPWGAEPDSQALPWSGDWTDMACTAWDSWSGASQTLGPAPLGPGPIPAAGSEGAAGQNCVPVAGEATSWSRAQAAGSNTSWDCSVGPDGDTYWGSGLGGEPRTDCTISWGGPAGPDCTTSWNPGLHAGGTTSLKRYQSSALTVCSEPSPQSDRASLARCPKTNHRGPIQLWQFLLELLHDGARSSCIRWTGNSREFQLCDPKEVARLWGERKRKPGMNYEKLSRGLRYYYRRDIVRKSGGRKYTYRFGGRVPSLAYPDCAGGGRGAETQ
In short: as §1

ETV6 = ETV6 (Homo sapiens, UniProt P41212 1-452); details: protein: recombinant; tags: N-terminal GST; dsDNA, one strand shown
In short: as §1

ERF = target: T4, ERF (Homo sapiens, UniProt P50548 1-548); details: protein: recombinant; tags: N-terminal GST; dsDNA, one strand shown
T4 sequence: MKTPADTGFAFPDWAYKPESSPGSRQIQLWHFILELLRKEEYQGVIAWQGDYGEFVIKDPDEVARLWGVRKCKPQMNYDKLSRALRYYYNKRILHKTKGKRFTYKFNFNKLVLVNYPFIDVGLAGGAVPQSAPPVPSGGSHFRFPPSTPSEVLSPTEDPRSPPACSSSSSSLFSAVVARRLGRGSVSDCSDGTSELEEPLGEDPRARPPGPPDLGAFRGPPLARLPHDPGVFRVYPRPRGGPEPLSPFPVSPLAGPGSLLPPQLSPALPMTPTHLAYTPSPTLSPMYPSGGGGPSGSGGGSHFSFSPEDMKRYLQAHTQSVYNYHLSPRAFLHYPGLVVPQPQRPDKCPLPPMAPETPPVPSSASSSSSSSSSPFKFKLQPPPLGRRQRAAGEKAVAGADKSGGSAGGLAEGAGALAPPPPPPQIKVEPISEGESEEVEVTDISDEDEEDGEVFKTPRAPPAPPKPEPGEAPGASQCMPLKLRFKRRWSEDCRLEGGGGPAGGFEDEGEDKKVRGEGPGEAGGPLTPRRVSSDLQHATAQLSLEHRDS
In short: as §1

SPDEF = target: T5, SPDEF (Homo sapiens, UniProt O95238 1-335); details: protein: recombinant; tags: N-terminal GST; dsDNA, one strand shown
T5 sequence: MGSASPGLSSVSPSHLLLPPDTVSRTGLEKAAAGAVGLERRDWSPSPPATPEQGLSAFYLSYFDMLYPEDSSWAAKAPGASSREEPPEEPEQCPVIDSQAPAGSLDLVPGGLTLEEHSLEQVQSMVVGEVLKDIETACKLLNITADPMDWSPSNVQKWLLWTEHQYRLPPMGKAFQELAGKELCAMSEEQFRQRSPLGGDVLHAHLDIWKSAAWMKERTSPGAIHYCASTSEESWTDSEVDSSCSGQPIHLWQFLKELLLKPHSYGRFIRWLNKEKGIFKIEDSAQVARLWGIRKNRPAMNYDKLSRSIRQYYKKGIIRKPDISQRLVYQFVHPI
In short: as §1

ELF1 = ELF1 (Homo sapiens, UniProt P32519 1-619); details: protein: recombinant; tags: N-terminal GST; dsDNA, one strand shown
In short: as §1

ELK3 = target: T6, ELK3 (Homo sapiens, UniProt P41970 1-407); details: protein: recombinant; tags: N-terminal GST; dsDNA, one strand shown
T6 sequence: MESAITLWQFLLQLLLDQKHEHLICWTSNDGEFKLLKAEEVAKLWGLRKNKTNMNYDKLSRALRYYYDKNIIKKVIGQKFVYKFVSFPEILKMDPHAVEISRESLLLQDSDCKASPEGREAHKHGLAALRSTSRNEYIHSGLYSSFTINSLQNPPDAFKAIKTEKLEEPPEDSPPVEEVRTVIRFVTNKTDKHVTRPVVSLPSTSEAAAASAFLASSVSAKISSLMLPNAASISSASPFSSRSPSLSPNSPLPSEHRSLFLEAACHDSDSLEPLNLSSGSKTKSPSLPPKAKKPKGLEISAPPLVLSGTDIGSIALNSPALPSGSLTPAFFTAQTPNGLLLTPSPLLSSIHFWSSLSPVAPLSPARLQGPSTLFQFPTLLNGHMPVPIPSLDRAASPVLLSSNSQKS
In short: as §1

ELF3 = target: T7, ELF3 (Homo sapiens, UniProt P78545 1-371); details: protein: recombinant; tags: N-terminal GST; dsDNA, one strand shown
T7 sequence: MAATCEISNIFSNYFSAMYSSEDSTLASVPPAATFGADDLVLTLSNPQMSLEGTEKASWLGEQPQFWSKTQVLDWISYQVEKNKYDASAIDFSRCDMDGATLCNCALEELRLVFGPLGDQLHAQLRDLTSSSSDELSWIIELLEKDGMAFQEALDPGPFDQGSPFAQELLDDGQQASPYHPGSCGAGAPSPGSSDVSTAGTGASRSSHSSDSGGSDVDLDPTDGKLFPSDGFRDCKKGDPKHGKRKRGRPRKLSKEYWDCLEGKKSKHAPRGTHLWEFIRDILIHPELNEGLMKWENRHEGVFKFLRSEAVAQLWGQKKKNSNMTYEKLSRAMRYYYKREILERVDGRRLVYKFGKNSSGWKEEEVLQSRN
In short: as §1

HSF1, sequence (Q00613 whole entry, the tested form may be a part): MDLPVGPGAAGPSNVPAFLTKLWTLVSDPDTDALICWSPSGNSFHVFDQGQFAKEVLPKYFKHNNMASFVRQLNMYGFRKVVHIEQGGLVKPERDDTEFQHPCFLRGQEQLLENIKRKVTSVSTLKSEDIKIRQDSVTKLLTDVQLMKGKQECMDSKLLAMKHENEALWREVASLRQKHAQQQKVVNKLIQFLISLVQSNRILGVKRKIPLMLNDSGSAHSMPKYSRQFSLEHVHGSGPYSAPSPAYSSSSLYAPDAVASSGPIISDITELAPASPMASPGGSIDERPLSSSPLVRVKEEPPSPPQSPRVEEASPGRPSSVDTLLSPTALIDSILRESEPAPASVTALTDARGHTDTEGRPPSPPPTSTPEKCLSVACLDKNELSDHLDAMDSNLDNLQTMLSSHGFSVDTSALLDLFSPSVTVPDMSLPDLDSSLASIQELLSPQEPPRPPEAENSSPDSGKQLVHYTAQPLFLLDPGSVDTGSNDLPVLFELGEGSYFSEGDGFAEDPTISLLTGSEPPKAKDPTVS
CRX, sequence (O43186 whole entry): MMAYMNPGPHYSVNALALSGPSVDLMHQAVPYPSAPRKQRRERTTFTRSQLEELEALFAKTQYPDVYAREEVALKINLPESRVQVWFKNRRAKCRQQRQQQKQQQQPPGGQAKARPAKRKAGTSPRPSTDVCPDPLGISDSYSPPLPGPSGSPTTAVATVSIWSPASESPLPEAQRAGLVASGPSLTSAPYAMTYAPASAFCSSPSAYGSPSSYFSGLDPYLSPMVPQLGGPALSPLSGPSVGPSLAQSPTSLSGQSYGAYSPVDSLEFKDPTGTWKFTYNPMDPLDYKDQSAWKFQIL
ETV6, sequence (P41212 whole entry): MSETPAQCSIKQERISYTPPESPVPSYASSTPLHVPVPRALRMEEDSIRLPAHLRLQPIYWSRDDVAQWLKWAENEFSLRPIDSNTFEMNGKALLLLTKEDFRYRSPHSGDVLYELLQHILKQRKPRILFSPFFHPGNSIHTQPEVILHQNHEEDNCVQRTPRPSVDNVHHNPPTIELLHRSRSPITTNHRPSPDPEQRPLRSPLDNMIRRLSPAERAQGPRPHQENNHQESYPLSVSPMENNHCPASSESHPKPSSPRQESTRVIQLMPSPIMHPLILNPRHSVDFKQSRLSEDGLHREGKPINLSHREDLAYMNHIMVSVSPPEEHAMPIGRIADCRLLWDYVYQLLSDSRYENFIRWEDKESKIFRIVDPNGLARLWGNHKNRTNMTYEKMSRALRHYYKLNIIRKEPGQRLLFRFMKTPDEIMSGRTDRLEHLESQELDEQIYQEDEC
ELF4, sequence (Q99607 whole entry): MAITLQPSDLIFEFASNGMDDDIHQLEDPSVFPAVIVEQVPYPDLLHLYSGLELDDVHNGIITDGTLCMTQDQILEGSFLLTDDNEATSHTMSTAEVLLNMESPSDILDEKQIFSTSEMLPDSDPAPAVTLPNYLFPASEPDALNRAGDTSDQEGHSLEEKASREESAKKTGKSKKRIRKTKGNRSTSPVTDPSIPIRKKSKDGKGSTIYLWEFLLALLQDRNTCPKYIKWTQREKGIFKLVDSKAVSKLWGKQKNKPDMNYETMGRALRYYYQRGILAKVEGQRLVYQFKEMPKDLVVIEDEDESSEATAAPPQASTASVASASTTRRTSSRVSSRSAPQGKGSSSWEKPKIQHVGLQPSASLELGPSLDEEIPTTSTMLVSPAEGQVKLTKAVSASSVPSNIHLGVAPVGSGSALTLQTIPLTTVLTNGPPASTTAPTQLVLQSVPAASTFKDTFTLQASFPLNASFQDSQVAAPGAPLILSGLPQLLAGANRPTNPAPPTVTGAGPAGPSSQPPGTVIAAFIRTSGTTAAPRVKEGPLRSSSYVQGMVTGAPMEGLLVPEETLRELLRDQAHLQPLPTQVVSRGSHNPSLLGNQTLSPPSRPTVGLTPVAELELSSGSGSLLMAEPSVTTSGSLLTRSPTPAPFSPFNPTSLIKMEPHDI
SPIB, sequence (Q01892 whole entry): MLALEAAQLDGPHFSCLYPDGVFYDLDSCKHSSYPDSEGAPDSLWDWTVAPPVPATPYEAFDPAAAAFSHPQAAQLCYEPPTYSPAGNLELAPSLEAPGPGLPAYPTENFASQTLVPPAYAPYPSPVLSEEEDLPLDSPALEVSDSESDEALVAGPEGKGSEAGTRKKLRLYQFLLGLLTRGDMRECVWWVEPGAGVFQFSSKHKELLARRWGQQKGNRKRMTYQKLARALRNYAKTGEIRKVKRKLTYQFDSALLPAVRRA
ELF1, sequence (P32519 whole entry): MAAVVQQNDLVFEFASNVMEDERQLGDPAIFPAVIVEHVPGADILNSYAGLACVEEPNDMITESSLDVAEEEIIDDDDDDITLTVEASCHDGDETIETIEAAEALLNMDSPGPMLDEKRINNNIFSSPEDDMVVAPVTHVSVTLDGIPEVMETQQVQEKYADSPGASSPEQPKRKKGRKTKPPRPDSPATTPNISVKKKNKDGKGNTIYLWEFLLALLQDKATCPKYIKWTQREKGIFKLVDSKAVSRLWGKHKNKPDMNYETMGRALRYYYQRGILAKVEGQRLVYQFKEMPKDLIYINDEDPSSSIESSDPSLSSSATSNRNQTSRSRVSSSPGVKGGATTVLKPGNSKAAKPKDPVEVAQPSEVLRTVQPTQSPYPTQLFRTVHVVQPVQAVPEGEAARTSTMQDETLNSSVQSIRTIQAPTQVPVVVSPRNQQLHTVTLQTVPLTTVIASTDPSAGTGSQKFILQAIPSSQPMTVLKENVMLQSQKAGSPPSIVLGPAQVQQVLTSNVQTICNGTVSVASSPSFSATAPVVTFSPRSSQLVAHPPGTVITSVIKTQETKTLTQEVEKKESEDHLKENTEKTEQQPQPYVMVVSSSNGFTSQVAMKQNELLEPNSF

TCGAAG was tested, and the binding signal (HSF1) was 1.57 fold enrichment (6-mer frequency, TF over GST control), the binding signal (SPIC) was 1.02 fold enrichment (6-mer frequency, TF over GST control) and the binding signal (CRX) was 1.09 fold enrichment (6-mer frequency, TF over GST control).
For GATAAA, the binding signal (SPIB) was 1.04 fold enrichment (6-mer frequency, TF over GST control), the binding signal (HSF1) was 1.21 fold enrichment (6-mer frequency, TF over GST control) and the binding signal (ELF4) was 1.01 fold enrichment (6-mer frequency, TF over GST control). For the same sequence, the binding signal (ELK4) was 1.02 fold enrichment (6-mer frequency, TF over GST control), the binding signal (ETV2) was 1.12 fold enrichment (6-mer frequency, TF over GST control) and the binding signal (CRX) was 1.55 fold enrichment (6-mer frequency, TF over GST control). The binding signal (ETV6) was 1 fold enrichment (6-mer frequency, TF over GST control).
In the case of GAATAG, the binding signal (HSF1) was 1.11 fold enrichment (6-mer frequency, TF over GST control), the binding signal (ELK4) was 1.02 fold enrichment (6-mer frequency, TF over GST control) and the binding signal (ETV2) was 1.03 fold enrichment (6-mer frequency, TF over GST control). For the same sequence, the binding signal (ERF) was 1.08 fold enrichment (6-mer frequency, TF over GST control) and the binding signal (SPDEF) was 1.02 fold enrichment (6-mer frequency, TF over GST control).
For GAATGA, the binding signal (ELF1) was 1 fold enrichment (6-mer frequency, TF over GST control), the binding signal (ELK3) was 1.02 fold enrichment (6-mer frequency, TF over GST control) and the binding signal (HSF1) was 1.15 fold enrichment (6-mer frequency, TF over GST control). For the same sequence, the binding signal (ELF4) was 1 fold enrichment (6-mer frequency, TF over GST control), the binding signal (ETV2) was 1.11 fold enrichment (6-mer frequency, TF over GST control) and the binding signal (ELF3) was 1.07 fold enrichment (6-mer frequency, TF over GST control). For the same sequence, the binding signal (ETV6) was 1.02 fold enrichment (6-mer frequency, TF over GST control).
For AGAACT, the binding signal (HSF1) was 1.63 fold enrichment (6-mer frequency, TF over GST control), the binding signal (SPIC) was 1.03 fold enrichment (6-mer frequency, TF over GST control) and the binding signal (CRX) was 1.02 fold enrichment (6-mer frequency, TF over GST control).
CCCAGA was tested, and the binding signal (HSF1) was 1.31 fold enrichment (6-mer frequency, TF over GST control) and the binding signal (ELK4) was 1.01 fold enrichment (6-mer frequency, TF over GST control).
